Screening data as filed in PubChem BioAssay.
PPARg SRC3 recr – agonists of human PPARgamma SRC-3 coactivator recruitment. P37231. biochemical PPARgamma/SRC-3 coactivator recruitment assay. activation, % at 8 µM. 0.26% of 200,000 active; in the data active = activation above about 23%;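 also: 0% = DMSO and 100% = reference agonist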
SRC1 TRFRET art – TR-FRET artefact, counter-screen to PPARgamma/SRC-1 agonist assay. TR-FRET detection artefact counter-screen, emission ratio; stronger effect = higher value. 0.34% of 99,000 active. AID 1051. TR-FRET ratio at 8 µM; in the data active = TR-FRET ratio above about 2300
SRC3 TRFRET art – flags TR-FRET format artefacts in PPARgamma SRC-3 recruitment agonist screen; 0.39% of 99,000 active; TR-FRET artefact counter-screen, PPARgamma/SRC-3 format; stronger effect = higher value; TR-FRET ratio at 8 µM; AID 1048
PPARg SRC-1 ag – PPARgamma-driven SRC-1 recruitment agonism; P37231; PPARgamma-SRC-1 coactivator recruitment biochemical assay; activation, % at 8 µM; 0.41% of 200,000 active; AID 631; in the data active = activation above about 19%;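 also: 0% = DMSO and 100% = reference agonist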
SRC2 TRFRET art – TR-FRET artefact, counter-screen to PPARgamma/SRC-2 agonist assay; 0.4% of 200,000 active; TR-FRET ratio at 8 µM; AID 1049; stronger effect = higher value
PPARg SRC2 recr – agonists of SRC-2 recruitment by human PPARgamma | P37231 | AID 1032 | PPARgamma LBD-SRC-2 recruitment, biochemical | activation, % at 8 µM | 0.34% of 200,000 active; in the data active = activation above about 22%;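 also: 0% = vehicle and 100% = reference agonist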
PPARg SRC2 ag – confirmation of agonists of SRC-2 recruitment by human PPARgamma. shares compounds with PPARg SRC3 recr. biochemical SRC-2 recruitment by PPARgamma. activation, % at 8 µM. 52% of 790 active; in the data active = activation above about 22%;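 also: 0% = vehicle alone and 100% = reference agonist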
PPARg SRC1 conf – confirmation of agonists of SRC-1 recruitment by human PPARgamma; 43% of 790 active; shares compounds with PPARg SRC3 recr; activation, % at 8 µM; PPARgamma–SRC-1 coactivator recruitment biochemical assay; in the data active = activation above about 20%;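 also: 0% = vehicle wells and 100% = reference agonist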
PPARg SRC3 conf – human PPARgamma SRC-3 recruitment agonism, confirmation; shares compounds with PPARg SRC3 recr; biochemical PPARgamma-SRC-3 coactivator recruitment, agonist mode; activation, % at 8 µM; 29% of 790 active; AID 1301; in the data active = activation above about 24%;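 also: 0% = vehicle wells and 100% = reference agonist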
* hit, by the source's call; x = no result shown. Shown are actives, neighbours in structure and some others; about 0.84% of the full set was active somewhere. Rule as the data show it, unless noted: active = TR-FRET ratio above about 2000; inactive = the rest.

SMILES | PPARg SRC3 recr | SRC1 TRFRET art | SRC3 TRFRET art | PPARg SRC-1 ag | SRC2 TRFRET art | PPARg SRC2 recr | PPARg SRC2 ag | PPARg SRC1 conf | PPARg SRC3 conf
CCC1COC(c2cccn2Cc2ccccc2Cl)=N1 (stereo not drawn) | 8 | 1776 | 1550 | 2 | 1554 | 10 | x | x | x
COc1ccc(C(=O)NCc2ccc3c(c2)cc(C)n3C)cc1 | 2 | 1948 | 1480 | -3 | 1490 | 3 | x | x | x
O=C(CSc1nc2ccccc2o1)Nc1nc2ccccc2s1 | 8 | x | x | 2 | 1507 | 7 | x | x | x
CCn1c(=S)ccc2ccc(OC)cc21 | 40* | x | x | 21* | 2084* | 39* | 9 | 4 | 6
Cc1ccc(-c2csc3nnc(SCC(=O)Nc4cccc(C)n4)n23)cc1 | 10 | x | x | 21* | 1744 | 10 | 4 | 5 | 5
COc1ccccc1-c1n[nH]c(=S)n1-c1ccccc1 | 84* | x | x | 62* | 2941* | 63* | 57* | 39* | 39*
CN(C)c1ccc(/C=C/C=C2/SC(=S)N(c3ccccc3)C2=O)cc1 | 9 | x | x | 20* | 1683 | 13 | 30* | 21* | 19
CCn1c(=O)cc(SCC(=O)Nc2ccc3c(c2)OCCO3)c2ccccc21 | 92* | x | x | 69* | 3434* | 85* | 65* | 46* | 43*
C=CCn1cnc2c(nnn2-c2ccc(C)c(Cl)c2)c1=O | -1 | 1776 | 1576 | -9 | 1647 | -2 | x | x | x
CCCn1c(=O)n(C)c(=O)c2c(SCC(=O)NCc3ccco3)nc(C3CC3)nc21 | 1 | x | x | 4 | 1513 | 10 | x | x | x
COC(=O)c1ccc2c(=O)n(Cc3ccco3)c(SCC(=O)Nc3ccc(C)c(Cl)c3)nc2c1 | -11 | x | x | 16 | 1665 | 10 | x | x | x
COCCNC(=O)CSc1c2c(nc3ccc(Cl)cc13)CCCC2 | 20 | 2521* | 2446* | 39* | 2154* | 31* | 19 | 10 | 12
S=C(Nc1ccc2nsnc2c1)N1CCCCC1 | 9 | 2191 | 1795 | 17 | 1710 | 22* | 21 | 18 | 14
Cc1ccc2nc(N3C(=O)C(O)=C(C(=O)c4cc5ccccc5o4)C3c3cccs3)sc2c1 (stereo not drawn) | 30* | x | x | 30* | 1932 | 14 | 7 | 2 | 2
C=CCc1cc2c(oc(=O)c3ccccc32)c(C)c1O | 19 | 2491* | 2419* | 28* | 2206* | 26* | 21 | 13 | 14
CC(C)CCN(C(=O)Cc1ccc(Cl)c(Cl)c1)c1c(N)n(Cc2ccccc2)c(=O)[nH]c1=O | -3 | 1785 | 1543 | 6 | 1391 | -5 | x | x | x
O=C(COC(=O)c1ccc(Cl)s1)c1ccc[nH]1 | 7 | 1863 | 1421 | 11 | 1677 | 22* | 3 | 3 | 7
Nc1ccc(Nc2nc(-c3ccncc3)cs2)cc1 | 33* | x | x | 11 | 1644 | 19 | 5 | 3 | 3
Cc1c(Cl)c(-c2n[nH]c(=S)n2-c2ccccc2)nn1C | 17 | 2260 | 2138* | 20 | 2128* | 24* | 25* | 18 | 18
CCC(=O)N1CCN(c2nc3ccccc3s2)CC1 | 9 | x | x | 0 | 1508 | 4 | x | x | x
O=C(c1ccccc1)c1sc(N2CCCCCC2)nc1-c1ccccc1 | 23 | x | x | 19* | 1948 | 7 | 16 | 13 | 8
Cc1cccc(OCC(=O)Nc2nnc(-c3ccco3)s2)c1 | 20 | 2686* | 2164* | 28* | 2106* | 28* | 36* | 28* | 22
CC(Oc1ccccc1)C(=O)NC1=NCCS1 (stereo not drawn) | 1 | 1735 | 1502 | 5 | 1473 | 3 | x | x | x
COc1cccc(C2C(C(=O)c3cc4cccc(OC)c4o3)=C(O)C(=O)N2c2cc(C)on2)c1OC (stereo not drawn) | 45* | x | x | 33* | 2236* | 35* | 41* | 28* | 26*
CCn1c(=O)cc(SCC(=O)Nc2cc(OC)c(OC)c(OC)c2)c2ccccc21 | 42* | x | x | 39* | 2483* | 55* | 40* | 25* | 26*
SMILES | PPARg SRC3 recr | SRC1 TRFRET art | SRC3 TRFRET art | PPARg SRC-1 ag | SRC2 TRFRET art | PPARg SRC2 recr | PPARg SRC2 ag | PPARg SRC1 conf | PPARg SRC3 conf
O=C(CSc1ccccc1)NCCCN1CCOCC1 | -12 | x | x | 4 | 1558 | -3 | x | x | x
Cc1c(N=Cc2nc3ccccc3n2C)c(=O)n(-c2ccccc2)n1C | 5 | x | x | 7 | 1578 | 2 | x | x | x
CCOC(=O)c1ccc(-n2nc(C(F)(F)F)c3c(C)cc(=O)oc32)cc1 | -3 | x | x | 17 | 1305 | -3 | x | x | x
COC(=O)C(C(=O)OC)c1ccc(-n2cccc2)cc1 | 4 | 1810 | 1411 | -1 | 1515 | 0 | x | x | x
COc1cc(NC(=O)c2cc3c(=O)n(C)c4ccccc4c3n2C)cc(OC)c1OC | 28* | x | x | 22* | 1684 | 11 | 7 | 5 | 4
O=C(CSc1nc2ccccc2c(=O)n1-c1ccc(F)c(Cl)c1)Nc1cccc(S(=O)(=O)N2CCOCC2)c1 | 5 | 2035 | 1729 | -3 | 1756 | 8 | x | x | x
COc1cccc(C2C(C(=O)c3cc4ccccc4o3)=C(O)C(=O)N2c2cc(C)on2)c1OC (stereo not drawn) | 69* | x | x | 50* | 2593* | 45* | 36* | 28* | 25*
N#CCCSc1ncnc2c1oc1ccccc12 | 36* | x | x | 20* | 2279* | 41* | 31* | 21* | 22
CN(C)c1ccc(NC(=O)CSc2nc(N)c(C(=O)Nc3ccc(N(C)C)cc3)s2)cc1 | 20 | x | x | 13 | 1835 | 24* | 7 | 11 | 5
Cc1ccc(C(=O)NC(=O)CSc2ncccc2C(=O)O)cc1 | -2 | 1640 | 1704 | 14 | 1598 | -6 | x | x | x
O=c1c2oc3ccccc3c2[nH]c(=S)n1-c1ccc(F)cc1 | 13 | 2641* | 2296* | 16 | 2177* | 26* | 13 | 5 | 9
COCCCNC(=O)CSc1c2c(nc3ccc(Cl)cc13)CCCC2 | 19 | 2727* | 2277* | 31* | 1928 | 28* | 19 | 13 | 11
COc1cccc(-c2csc(N3CCN(C(=S)Nc4ccccc4Cl)CC3)n2)c1 | 4 | x | x | 0 | 1818 | 3 | x | x | x
CCOC(=O)N1CCC(NC(=O)CSc2cc(=O)n(C)c3ccccc23)CC1 | 48* | x | x | 47* | 2545* | 49* | 40* | 26* | 25*
NNc1nc2cccnc2n(CCNc2ncc(C(F)(F)F)cc2Cl)c1=O | 2 | 1823 | 1447 | -6 | 1488 | 1 | x | x | x
COC(=O)C(CC(C)C)NC(=O)c1cccs1 (stereo not drawn) | 9 | 2026 | 1498 | 6 | 1803 | 8 | x | x | x
CS(=O)(=O)Nc1ccc(-c2n[nH]c(=S)n2-c2ccccc2)cc1 | 11 | x | x | 19* | 1649 | 14 | 19 | 13 | 12
CC(C)N(C(=O)CSc1nn2c(=O)c(C(C)(C)C)nnc2s1)c1ccccc1 | 0 | x | x | 0 | 1419 | -6 | x | x | x
